Results: PMC7862700, “An all-to-all approach to the identification of sequence-specific readers for epigenetic DNA modifications on cytosine”

Legend:
Experiment in all cases: DAPPL (digital affinity profiling via proximity ligation, sequencing); 10 mM Tris-HCl pH 7.5, 50 mM NaCl, 1 mM DTT, 4% glycerol, room temperature, 30 min; GST-TFs on glutathione beads, 16-mer random dsDNA library, 0.1% formaldehyde crosslink after washing; high values mean tight binding
FEV = biological target: T1, FEV (Homo sapiens, UniProt Q99581 1-238); conditions: protein: recombinant; tags: N-terminal GST; dsDNA, one strand shown
T1 sequence: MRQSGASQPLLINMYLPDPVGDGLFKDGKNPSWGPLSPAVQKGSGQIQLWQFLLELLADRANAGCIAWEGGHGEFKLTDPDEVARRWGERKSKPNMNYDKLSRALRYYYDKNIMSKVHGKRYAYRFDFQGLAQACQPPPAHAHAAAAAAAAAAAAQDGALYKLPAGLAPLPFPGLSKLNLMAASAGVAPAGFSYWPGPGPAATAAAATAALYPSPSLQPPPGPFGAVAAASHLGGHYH
Procedure, shortened: (§1)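 Sequencing on an Illumina NextSeq500 followed washing, crosslinking with 0.1% formaldehyde, proximity ligation (BsaI/T4 ligase, 1 h, 37 °C) and PCR amplification of pools that had been incubated for 30 min at room temperature with 200 nmole of a random double-stranded 16-mer DNA library in Tris/NaCl/DTT/glycerol buffer. Each pool held DNA-barcoded human transcription factors, expressed in yeast as GST fusions and captured on glutathione beads, plus a tag-only sample. Binding signal is a hexamer's read frequency for a factor divided by its frequency in the tag-only sample.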

ETV5 = ETV5 (Homo sapiens, UniProt P41161 1-510); conditions: protein: recombinant; tags: N-terminal GST; dsDNA, one strand shown
Procedure, shortened: as §1

HSF1 = HSF1 (Homo sapiens, UniProt Q00613 1-529); conditions: protein: recombinant; tags: N-terminal GST; chain copies: 3; dsDNA, one strand shown
Procedure, shortened: as §1

SPIC = biological target: T2, SPIC (Homo sapiens, UniProt Q8N5J4 1-248); conditions: protein: recombinant; tags: N-terminal GST; dsDNA, one strand shown
T2 sequence: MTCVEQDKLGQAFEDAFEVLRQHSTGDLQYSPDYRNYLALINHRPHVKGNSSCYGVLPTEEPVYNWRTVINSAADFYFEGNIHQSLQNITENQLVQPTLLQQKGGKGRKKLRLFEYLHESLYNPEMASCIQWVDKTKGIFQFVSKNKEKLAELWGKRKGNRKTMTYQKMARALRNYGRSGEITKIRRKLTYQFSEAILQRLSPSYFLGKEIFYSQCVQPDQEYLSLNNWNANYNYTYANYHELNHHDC
Procedure, shortened: as §1

ELF4 = ELF4 (Homo sapiens, UniProt Q99607 1-663); conditions: protein: recombinant; tags: N-terminal GST; dsDNA, one strand shown
Procedure, shortened: as §1

ELK4 = biological target: T3, ELK4 (Homo sapiens, UniProt P28324-2 1-405); conditions: protein: recombinant; tags: N-terminal GST; dsDNA, one strand shown
T3 sequence: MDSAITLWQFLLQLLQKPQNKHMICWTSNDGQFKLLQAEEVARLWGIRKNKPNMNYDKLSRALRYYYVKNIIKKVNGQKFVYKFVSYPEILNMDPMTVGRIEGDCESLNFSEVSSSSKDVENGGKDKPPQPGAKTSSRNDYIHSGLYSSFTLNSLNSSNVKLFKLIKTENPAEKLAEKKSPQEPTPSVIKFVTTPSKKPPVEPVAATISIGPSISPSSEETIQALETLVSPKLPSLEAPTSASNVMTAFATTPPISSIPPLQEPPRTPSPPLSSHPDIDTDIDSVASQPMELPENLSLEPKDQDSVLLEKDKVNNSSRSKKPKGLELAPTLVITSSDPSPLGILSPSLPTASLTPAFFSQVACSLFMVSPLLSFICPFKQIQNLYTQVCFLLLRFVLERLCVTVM
Procedure, shortened: as §1

ETV2 = biological target: T4, ETV2 (Homo sapiens, UniProt O00321 1-342); conditions: protein: recombinant; tags: N-terminal GST; dsDNA, one strand shown
T4 sequence: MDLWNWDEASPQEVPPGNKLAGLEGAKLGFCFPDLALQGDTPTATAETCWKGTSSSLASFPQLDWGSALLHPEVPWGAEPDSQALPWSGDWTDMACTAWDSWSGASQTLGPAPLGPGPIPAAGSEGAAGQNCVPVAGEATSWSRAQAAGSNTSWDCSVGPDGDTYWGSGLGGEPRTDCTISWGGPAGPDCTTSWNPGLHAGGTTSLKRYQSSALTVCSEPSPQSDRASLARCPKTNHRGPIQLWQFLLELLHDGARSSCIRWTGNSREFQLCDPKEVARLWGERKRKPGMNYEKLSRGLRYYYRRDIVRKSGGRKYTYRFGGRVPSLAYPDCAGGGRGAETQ
Procedure, shortened: as §1

ELF3 = biological target: T5, ELF3 (Homo sapiens, UniProt P78545 1-371); conditions: protein: recombinant; tags: N-terminal GST; dsDNA, one strand shown
T5 sequence: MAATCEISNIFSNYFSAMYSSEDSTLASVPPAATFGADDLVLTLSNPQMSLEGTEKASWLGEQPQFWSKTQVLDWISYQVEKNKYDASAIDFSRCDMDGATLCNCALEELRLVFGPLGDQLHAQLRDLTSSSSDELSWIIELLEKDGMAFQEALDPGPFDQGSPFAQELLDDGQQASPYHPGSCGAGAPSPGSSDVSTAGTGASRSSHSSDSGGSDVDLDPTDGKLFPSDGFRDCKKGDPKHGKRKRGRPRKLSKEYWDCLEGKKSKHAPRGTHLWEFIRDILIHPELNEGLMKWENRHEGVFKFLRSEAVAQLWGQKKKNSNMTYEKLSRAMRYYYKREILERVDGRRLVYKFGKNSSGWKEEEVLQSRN
Procedure, shortened: as §1

CRX = CRX (Homo sapiens, UniProt O43186 1-299); conditions: protein: recombinant; tags: N-terminal GST; dsDNA, one strand shown
Procedure, shortened: as §1

ETV1 = ETV1 (Homo sapiens, UniProt P50549 1-477); conditions: protein: recombinant; tags: N-terminal GST; dsDNA, one strand shown
Procedure, shortened: as §1

Sequence of ETV5 (P41161 whole entry): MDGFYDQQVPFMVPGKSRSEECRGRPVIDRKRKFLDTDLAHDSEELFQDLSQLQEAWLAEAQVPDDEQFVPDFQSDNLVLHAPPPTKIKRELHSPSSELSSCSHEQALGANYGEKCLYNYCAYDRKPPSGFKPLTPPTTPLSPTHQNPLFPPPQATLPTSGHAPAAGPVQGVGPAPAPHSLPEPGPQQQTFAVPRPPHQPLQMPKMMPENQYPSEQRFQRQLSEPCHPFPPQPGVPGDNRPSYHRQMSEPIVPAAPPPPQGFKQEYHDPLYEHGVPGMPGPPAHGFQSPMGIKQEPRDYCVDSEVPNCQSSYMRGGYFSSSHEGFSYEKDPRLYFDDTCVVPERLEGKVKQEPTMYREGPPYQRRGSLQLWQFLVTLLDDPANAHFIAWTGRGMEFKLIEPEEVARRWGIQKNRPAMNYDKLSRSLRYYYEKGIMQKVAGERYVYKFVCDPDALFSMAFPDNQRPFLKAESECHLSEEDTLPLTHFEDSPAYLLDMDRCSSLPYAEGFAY
Sequence of CRX (O43186 whole entry): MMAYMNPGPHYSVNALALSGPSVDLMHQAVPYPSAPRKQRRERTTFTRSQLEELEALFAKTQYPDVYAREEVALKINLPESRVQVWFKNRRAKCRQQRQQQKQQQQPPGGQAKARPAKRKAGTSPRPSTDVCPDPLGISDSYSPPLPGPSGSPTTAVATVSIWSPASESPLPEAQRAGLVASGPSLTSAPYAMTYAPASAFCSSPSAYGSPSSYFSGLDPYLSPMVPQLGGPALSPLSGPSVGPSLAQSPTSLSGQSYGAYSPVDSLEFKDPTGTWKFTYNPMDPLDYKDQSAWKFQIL
Sequence of ELF4 (Q99607 whole entry): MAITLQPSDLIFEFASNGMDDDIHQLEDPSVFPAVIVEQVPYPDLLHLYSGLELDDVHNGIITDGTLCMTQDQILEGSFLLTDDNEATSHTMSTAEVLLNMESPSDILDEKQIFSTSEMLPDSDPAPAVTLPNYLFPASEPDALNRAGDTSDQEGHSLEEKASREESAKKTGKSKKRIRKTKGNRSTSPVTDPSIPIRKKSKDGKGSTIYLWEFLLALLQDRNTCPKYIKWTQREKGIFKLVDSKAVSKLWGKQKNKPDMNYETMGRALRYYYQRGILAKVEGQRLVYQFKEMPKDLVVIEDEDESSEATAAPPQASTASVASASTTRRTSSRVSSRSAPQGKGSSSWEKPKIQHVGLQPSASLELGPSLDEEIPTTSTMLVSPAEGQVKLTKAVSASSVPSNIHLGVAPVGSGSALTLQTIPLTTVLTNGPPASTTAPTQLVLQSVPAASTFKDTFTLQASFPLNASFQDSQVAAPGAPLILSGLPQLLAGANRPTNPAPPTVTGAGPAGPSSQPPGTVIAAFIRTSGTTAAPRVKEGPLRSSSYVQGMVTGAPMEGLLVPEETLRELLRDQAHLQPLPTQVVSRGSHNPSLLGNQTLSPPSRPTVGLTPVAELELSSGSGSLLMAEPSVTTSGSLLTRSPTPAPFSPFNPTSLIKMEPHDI
Sequence of HSF1 (Q00613 whole entry): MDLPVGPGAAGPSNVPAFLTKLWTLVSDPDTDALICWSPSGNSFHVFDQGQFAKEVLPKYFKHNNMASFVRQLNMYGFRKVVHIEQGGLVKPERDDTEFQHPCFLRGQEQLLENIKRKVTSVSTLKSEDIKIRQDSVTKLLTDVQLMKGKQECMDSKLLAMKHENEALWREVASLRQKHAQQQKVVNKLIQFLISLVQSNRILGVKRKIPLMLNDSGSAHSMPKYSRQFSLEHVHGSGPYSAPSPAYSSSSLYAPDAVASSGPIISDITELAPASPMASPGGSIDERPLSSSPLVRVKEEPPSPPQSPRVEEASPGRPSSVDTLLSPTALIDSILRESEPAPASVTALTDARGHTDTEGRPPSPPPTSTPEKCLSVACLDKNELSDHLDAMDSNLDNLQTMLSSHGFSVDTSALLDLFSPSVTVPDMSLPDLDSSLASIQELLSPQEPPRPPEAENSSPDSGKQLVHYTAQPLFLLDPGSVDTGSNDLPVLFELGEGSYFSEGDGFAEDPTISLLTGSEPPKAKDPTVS
Sequence of ETV1 (P50549 whole entry): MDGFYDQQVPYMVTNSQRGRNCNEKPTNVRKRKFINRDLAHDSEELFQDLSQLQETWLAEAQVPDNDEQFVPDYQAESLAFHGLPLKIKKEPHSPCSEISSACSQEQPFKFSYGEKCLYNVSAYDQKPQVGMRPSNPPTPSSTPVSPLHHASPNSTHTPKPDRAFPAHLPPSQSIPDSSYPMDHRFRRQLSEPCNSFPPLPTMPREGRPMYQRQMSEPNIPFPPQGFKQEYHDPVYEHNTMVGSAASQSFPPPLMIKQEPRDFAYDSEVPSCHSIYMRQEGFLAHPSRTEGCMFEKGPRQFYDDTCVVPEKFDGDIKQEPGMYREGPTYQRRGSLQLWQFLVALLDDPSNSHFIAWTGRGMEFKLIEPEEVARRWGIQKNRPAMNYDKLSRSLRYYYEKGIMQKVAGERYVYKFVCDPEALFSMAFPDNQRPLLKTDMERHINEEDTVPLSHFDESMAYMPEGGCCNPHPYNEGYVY

TGGCTA
binding signal (FEV): 1.22 fold enrichment (6-mer frequency, TF over GST control) | binding signal (ETV5): 1.2 fold enrichment (6-mer frequency, TF over GST control) | binding signal (HSF1): 1.25 fold enrichment (6-mer frequency, TF over GST control) | binding signal (SPIC): 1.25 fold enrichment (6-mer frequency, TF over GST control) | binding signal (ELF4): 1.19 fold enrichment (6-mer frequency, TF over GST control) | binding signal (ELK4): 1.47 fold enrichment (6-mer frequency, TF over GST control) | binding signal (ETV2): 1.23 fold enrichment (6-mer frequency, TF over GST control) | binding signal (ELF3): 1.27 fold enrichment (6-mer frequency, TF over GST control) | binding signal (CRX): 1.35 fold enrichment (6-mer frequency, TF over GST control) | binding signal (ETV1): 1.16 fold enrichment (6-mer frequency, TF over GST control)
